This passage reports Potency results from PubChem BioAssay AID504850 (National Center for Advancing Translational Sciences (NCATS), 2011).

The campaign covered roughly 2,300 compounds. About 1,200 (52%) were called active. Not shown: some 34% with an inconclusive outcome. The call rests on the fitted dose curve; in most records, active means well fitted inhibition curve with a large enough effect; inconclusive means small, poorly fitted or top-dose-only effect, or effect the other way; inactive means no such curve, though single readings can be large or run the other way. So high a share suggests a set chosen from earlier hits. Some of the results follow.
Potency means the concentration at half of the fitted maximal effect.

The experiment is described as follows: Confirmation screen for delayed death inhibitors of the malarial parasite plastid, 48 hour incubation. Further: nearly all actives have a fitted effect of over 65% in size. Particulars: P. falciparum-infected erythrocytes, luciferase growth; series mostly up to 28.7 µM. The essentials: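 Erythrocytes infected with luciferase-expressing P. falciparum (2% hematocrit, 0.1% parasitemia) incubated with compounds 48 hours at 37 C, 5% CO2, in RPMI/Albumax. Growth inhibition scored as reduced luminescence after detection reagent.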
On to `Cc1ccc2c(CN(C)Cc3cccc(Cl)c3)cc(=O)oc2c1C`, for which the Potency entry is “inactive”.
Consider `CCOc1ccc(-c2c(C(=O)N/N=C/c3ccc(OC(C)C)cc3)nnn2-c2nonc2N)cc1`, for which the Potency is 15.8 µM (active).
With `O=C(OCC(=O)N1CCN(c2ccccc2)CC1)c1cc(Cl)ccc1[N+](=O)[O-]` the entry was “inactive”; with `CCOCCCNC(=S)N1CCN(c2nc(-c3ccccc3)cs2)CC1`, 11.2 µM (active).
Consider `CC(C)(C)OC(=O)[C@H](Cc1ccccc1)NC(=O)c1nc[nH]c1C(=O)N1CCN(C(=O)OC(C)(C)C)CC1`, for which the Potency was 12.6 µM (active).
Take `CC(C)Cc1ccc(CN2CCCC(NC(=O)CCn3cnnn3)C2)cc1` (stereo not given): the Potency entry was “inactive”.
With `CC1CCC(NC(=O)CN(C)S(=O)(=O)c2ccc3c(c2)c(=O)n(C)c(=O)n3C)CC1` (stereo not given), the Potency is 10 µM (active).
Under `Cc1ccn2c(NC3CCCC3)c(-c3ccccn3)nc2c1` stands 7.08 µM (active).
As to `Cc1ccc(C(=O)NCC(=O)NCCCc2ccccc2)s1`, the Potency entry is “inactive”.
Under `CCOc1ccccc1CNC(=O)c1cc2oc3ccccc3c2n1CC` stands 14.1 µM (active); under `Cc1sc(N/N=C/c2cccnc2)nc1-c1ccccc1`, 12.6 µM (active); under `CCCCN1/C(=C/c2cccc[n+]2C)Sc2cc(NC(C)=O)ccc21`, 3.16 µM (active).
With `Cc1ccc(C(=O)OCc2nc(N)nc(Nc3ccccc3C)n2)cc1`, the Potency was 12.6 µM (active).
Turning to `Cc1ccc(-c2nn(C(C)(C)C)c3ncnc(N)c23)cc1`, the Potency is 5.62 µM (active).
Consider `COc1cc(C(=O)Nc2ccc(S(=O)(=O)Nc3cc(C)on3)cc2)cc(OC)c1OC`, for which the Potency entry was “inactive”.
Under `Cc1c(C#N)c(NC(=O)CCl)n(Cc2ccccc2)c1C` stands 7.08 µM (active); under `CCOc1ccc(NC(=O)CC2C(=O)N(c3ccccc3)C(=O)N2CCOC)cc1` (stereo not given), “inactive”.
Regarding `Cc1ccc(-n2nc3c(=O)n(CCCC(=O)NCc4ccco4)nc(C)c3c2C)cc1`, the Potency was 6.31 µM (active).
In the case of `c1ccc(Cn2nnc3c(N4CCCCCC4)ncnc32)cc1`, the Potency is 14.1 µM (active).
As for `CCCC(=O)N=C1SC2CS(=O)(=O)CC2N1c1ccc(CC)cc1` (stereo not given), the Potency is 7.94 µM (active).
Take `COc1ccc(NS(=O)(=O)c2cc(OCC(N)=O)c(C)cc2Cl)cc1`: the Potency was 7.08 µM (active).
On to `Oc1cccc2ccc(/C=C/c3ccccc3Br)nc12`, for which the Potency was 2.82 µM (active).
Consider `COc1ccc(Nc2cccc(Cl)c2)c(C(=O)O)c1`, for which the Potency entry is “inactive”.
Regarding `Cc1c(NC(=O)C(C)Sc2nccn2C)c(=O)n(-c2ccccc2)n1C` (stereo not given), the Potency result was “inactive”.
Regarding `CCOC(=O)C(=Cc1ccc(-n2cncn2)cc1)C(=O)OCC`, the Potency was 15.8 µM (active).
